Hit rate of the full screen: of about 190,000 compounds, about 1,300 (0.68%) were called active. The sample holds actives, similar compounds and a random draw of the others, so the mix is not that of the screen. A number with no mark means an inactive call. Rule as the data show it: active = inhibition above about 50%; inactive = the rest.

In this assay the target is Mannose-6-phosphate isomerase (Homo sapiens) (UniProt P34949). The experiment in a line: human PMI inhibitors, high substrate, primary screen, biochemical, fluorescence intensity, high mannose 6-phosphate (AID 1220). To be noted: recombinant PMI enzyme, coupled fluorescence intensity; at 20 µM; stronger effect = higher value.
Chain of Mannose-6-phosphate isomerase (Homo sapiens) (P34949 whole entry, looked up): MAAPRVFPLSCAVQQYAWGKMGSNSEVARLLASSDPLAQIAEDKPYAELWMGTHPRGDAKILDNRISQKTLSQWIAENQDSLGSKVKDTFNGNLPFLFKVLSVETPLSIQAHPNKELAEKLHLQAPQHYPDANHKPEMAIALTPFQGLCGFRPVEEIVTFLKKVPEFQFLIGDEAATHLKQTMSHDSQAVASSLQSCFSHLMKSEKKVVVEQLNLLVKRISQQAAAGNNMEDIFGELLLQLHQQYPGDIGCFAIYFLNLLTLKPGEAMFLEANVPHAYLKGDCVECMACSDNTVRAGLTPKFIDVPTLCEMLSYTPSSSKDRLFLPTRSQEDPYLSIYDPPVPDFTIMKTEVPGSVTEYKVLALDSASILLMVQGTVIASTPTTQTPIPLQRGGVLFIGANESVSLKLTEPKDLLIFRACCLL
For the compound `CCn1cc(C(=O)NC(=S)Nc2cccc(O)c2)cn1`, the inhibition (as a rule, the relative decrease from the control value, in per cent) was 0.6%.

Consider `C/C(=N\NS(=O)(=O)c1ccc(C)c([N+](=O)[O-])c1)c1ccc2c(c1)OCO2`, for which the inhibition was -16.6%.

`CCCC(=O)OCCNc1cc(Sc2nccn2C)c2nonc2c1[N+](=O)[O-]`: the inhibition was 30.4%.

In the case of `CN(C)c1c([N+](=O)[O-])cc2[nH]c(=O)[nH]c2c1[N+](=O)[O-]`, the inhibition is 9.6%.

Turning to `O=c1[nH]c(=O)c2nc3c4ccccc4c4ccccc4c3nc2[nH]1`, the inhibition was 11.6%.

For `CCCN1CCCc2cc(CN)ccc21`, the inhibition was 50.4% (active).

In the case of `Cc1cc(C)nc(-n2cc(C(=O)c3cc(F)ccc3O)cn2)n1`, the inhibition is 52.4% (active).

With `COc1cccc(NC(=O)CSc2nc3c(c(=O)n2C)SC(C)C3)c1` (stereo unspecified), the inhibition is 2.4%.

Consider `Cc1cc(-c2ccccc2)nc(N(C)C)c1S(C)(=O)=O`, for which the inhibition is 2%.

On to `Cc1ccc(N(C(=O)Cn2nnc(-c3ccccc3)n2)C(C(=O)NC2CCCCC2)c2ccccn2)cc1C` (stereo unspecified), for which the inhibition is 6.5%.

Consider `CN=C(Nc1cccc(OC)c1)SC1CC(=O)N(c2ccc(C(=O)O)cc2)C1=O` (stereo unspecified), for which the inhibition was 8.7%.

With `CC1SCCN1S(=O)(=O)c1ccc2ccccc2c1` (stereo unspecified), the inhibition is 7.8%.

Consider `CCOC(=O)C1=C(c2ccccc2)Nc2ncnn2C1c1cc(OC)ccc1OC` (stereo unspecified), for which the inhibition was 7.8%.

In the case of `CC(=O)N1CCN=C1SCc1ccc(C)cc1`, the inhibition was 5.8%.

On to `O=C1CN(CC(=O)N2CCOCC2)c2ccccc2O1`, for which the inhibition is 51.9% (active).

`Nn1cnnc1N/N=C/c1ccc(Cl)c([N+](=O)[O-])c1`: the inhibition is 60.2% (active).

As to `CC1(C)Oc2ccc(C(=O)N3CCCCC3)cc2N(CC(=O)NCc2ccccc2)C1=O`, the inhibition was 107% (active).

Consider `O=C(N=Nc1ccc(NOC(=O)c2ccccc2Br)cc1)c1ccccc1O`, for which the inhibition is 65.2% (active).

As for `Cc1ccc2[nH]c3c(c2c1)CCNC3=O`, the inhibition was -5.2%.

As for `COc1cc(C(=O)Oc2c(CN3CCOCC3)cc(Cl)c3cccnc23)cc(OC)c1OC`, the inhibition is 35.9%.

For the compound `COc1ccc(S(=O)(=O)N2CCN(CC(=O)Nc3ccc(F)c(F)c3)CC2)cc1`, the inhibition was -16.5%.

`NS(=O)(=O)c1ccc(NCc2c(F)cccc2Cl)cc1`: the inhibition was 4.6%.

In the case of `CC(=C/c1ccco1)/C=N/NC(=O)CSc1nnc(SCc2ccc(C)cc2)s1`, the inhibition was 49.4%.

Regarding `CC1(C)CC2CC(C)(CN2C(=O)C23CCC(C)(C(=O)O2)C3(C)C)C1` (stereo unspecified), the inhibition is 9.1%.

In the case of `O=C(CSc1nnc(COc2ccccc2)n1Cc1ccco1)NCc1ccco1`, the inhibition was 2.2%.

Consider `O=C(NCc1ccco1)C1CCN(c2nc3ccccc3n2Cc2ccccc2F)CC1`, for which the inhibition is 25.8%.

For `COc1ccc(OC)c(-n2c(-c3cccc(S(=O)(=O)N(C)C)c3)n[nH]c2=S)c1`, the inhibition was 15.9%.

For `Cc1nc2c3cc(F)ccc3n(Cc3ccccc3F)c2s1`, the inhibition is 14.7%.

`C/C(=N\NC(=O)c1nn(C)c(C)c1Br)c1ccc(NC(=O)c2ccccc2F)cc1`: the inhibition was 10.7%.

With `Cc1ccc(N)cc1-n1c(C)ccc1C`, the inhibition is 27.5%.

`O=C(O)CCCNc1cc(N2CCC3(CC2)OCCO3)c2noc3c2c1C(=O)c1ccccc1-3`: the inhibition is 54.1% (active).

In the case of `CCOc1ccc(CCNC(=O)COC(=O)c2cccnc2OCC)cc1OCC`, the inhibition was 14.4%.

Turning to `Cc1ccc(NC(=S)Nc2ccc3cn[nH]c3c2)cc1C`, the inhibition is 15.4%.

`COc1ccccc1NC1=C(N2CCCCC2)C(=O)c2ccccc2C1=O`: the inhibition is 2.6%.

On to `COc1cc(OC)c(NC(=O)CC(C)=O)cc1Cl`, for which the inhibition was 26.6%.

For the compound `Cc1ccc(C(=O)N/C(=C\c2cccs2)c2nc3ccccc3[nH]2)cc1`, the inhibition was 57.5% (active).

As for `COc1ccc(N2CC(NC(=O)Nc3ccccc3)CC2=O)cc1` (stereo unspecified), the inhibition was -16.3%.

With `CCCn1c(/N=C/c2cc(OC)ccc2O)nc2ccccc21`, the inhibition was 13.5%.

As to `NS(=O)(=O)c1ccc(C(=O)O)cc1`, the inhibition is -8%.

Take `O=[N+]([O-])c1cccc(-c2nc(N3CCOCC3)c3ccccc3n2)c1`: the inhibition was -8.1%.

Consider `O=C(O)CCCN1C(=O)/C(=C/c2ccc(-c3nc4ccccc4s3)o2)SC1=S`, for which the inhibition is -50.1%.

Turning to `CO/N=C/CC(=O)c1cnc(-c2ccccc2)s1`, the inhibition was 57.6% (active).

As for `O=C1NC(=S)S/C1=C\c1ccc(SCc2ccco2)o1`, the inhibition was 7.7%.

As to `O=C(NC(=S)N1CCN(Cc2ccccc2)CC1)c1ccccc1`, the inhibition is 13%.

`CC1CCN(C(=O)Nc2ccc3nsnc3c2)CC1`: the inhibition is 62% (active).

Take `CCOC(=O)c1c(OCC)[nH]c2ccc(O)cc12`: the inhibition is -2.7%.

Regarding `COC(=O)c1ccc(NC(=O)Nc2ccccc2F)cc1`, the inhibition was 11%.

Regarding `COc1ccc(N2CCN(C(=O)c3cccc(F)c3)CC2)c([N+](=O)[O-])c1`, the inhibition is 11.8%.

In the case of `C=CCN1C(=O)c2cccc3c(Br)ccc(c23)C1=O`, the inhibition was 4.2%.

In the case of `O=C(O)c1ccccc1SCC(=O)N1CCc2ccccc21`, the inhibition is -1.8%.

Take `O=c1c2cc(Br)ccc2nc(-c2ccc([N+](=O)[O-])cc2)n1O`: the inhibition is -16.5%.

Regarding `CCCCN1C(=O)/C(=C(/C#N)C(N)=O)c2ccccc21`, the inhibition was 36.9%.

With `Cc1nn(CC(=O)Nc2sc3c(c2C#N)CCC(C(C)(C)C)C3)c(C)c1[N+](=O)[O-]` (stereo unspecified), the inhibition is 21%.

With `COc1ccccc1NC(=O)CN1CCN(c2ccccn2)CC1`, the inhibition is -9%.

For `Nc1cc(Cl)ccc1N1CCOCC1`, the inhibition is -3.8%.

As for `CN1COc2ccc3ccccc3c2C1`, the inhibition is 67.8% (active).

On to `Cc1nnc(SCC(=O)NC2CCS(=O)(=O)C2)n1-c1ccccc1` (stereo unspecified), for which the inhibition was -3.2%.

With `Cc1cc(C)cc(N2C(=O)CN(Cc3sccc3C)C2=S)c1`, the inhibition is 0.5%.

For the compound `CCOc1ccc(C(=O)NCC(=O)Nc2ccc(N3CCOCC3)cc2)cc1OCC`, the inhibition was 3.6%.

For `Nc1nn2c(-c3ccccc3)cc(=O)[nH]c2c1N=Nc1ccc(Br)cc1`, the inhibition was 12.3%.

For `COc1ccc(-n2c(C)cc(/C=C/c3nc(O)c([N+](=O)[O-])c(=O)[nH]3)c2C)cc1`, the inhibition is 1.6%.

With `CC(C)(C)c1nn(-c2ccccc2)c2nc(Cl)c(C=O)cc12`, the inhibition was -0.4%.

As for `Cc1ccc(N2C(N)=C(C#N)C(c3cccs3)C3=C2CC(C)(C)CC3=O)cc1` (stereo unspecified), the inhibition was 8.2%.

As to `COCCCNC(=S)NNC(=O)c1ccc(S(=O)(=O)N2CCC(C)CC2)cc1`, the inhibition was -5.4%.

In the case of `CCN(CC)S(=O)(=O)c1ccc(C(=O)OCn2c(SC)nnc(C)c2=O)cc1`, the inhibition was 12.1%.

Consider `CCNC(=S)Nc1cc(OCC)c(NC(=O)c2ccco2)cc1OCC`, for which the inhibition was 52.8% (active).

With `COc1ccc2nc(S(=O)Cc3ncc(C)c(OC)c3C)[nH]c2c1` (stereo unspecified), the inhibition was 50% (active).

Consider `CC1(C)CC2CC(C)(CN2CC(=O)C(C#N)c2ccccc2)C1` (stereo unspecified), for which the inhibition is -41%.

`O=C(CCc1nnc(CCCc2ccccc2)o1)NCCc1ccccc1`: the inhibition was -1.7%.

Turning to `Nc1ccc2nn(-c3ccccc3)nc2c1`, the inhibition is 57.9% (active).

Take `Cc1c(Nc2cc(N3CCCC(C)C3)c3nonc3c2[N+](=O)[O-])c(=O)n(-c2ccccc2)n1C` (stereo unspecified): the inhibition is 44.3%.

As for `CCOc1ccc(N=Nc2c(=O)[nH]n3c(C)cc(C)nc23)cc1`, the inhibition was 18%.

`COCC(C)NC(=O)C(C)Oc1ccccc1` (stereo unspecified): the inhibition is -3.4%.

`CCOC(=O)C1=C(C)N(C)C(=O)NC1c1c(C)nn(-c2ccccc2)c1C` (stereo unspecified): the inhibition is 1.3%.

Turning to `N#CCC1c2ccccc2CCN1C(=O)Nc1cccc(Cl)c1` (stereo unspecified), the inhibition is 15.2%.

For `CCOc1cc(NC(=S)NCCCN2CCOCC2)c(OCC)cc1NC(=O)c1cccs1`, the inhibition was 56.1% (active).

As to `Cc1ccc(C)c(-n2[nH]c3c4c(ccc3c2=O)C(=O)c2ccccc2C4=O)c1`, the inhibition was 58% (active).

Take `O=C(N=Nc1c(O)[nH]c2ccccc12)c1cc(NS(=O)(=O)c2cccs2)cc(NS(=O)(=O)c2cccs2)c1`: the inhibition was -0.7%.

For the compound `CC(C)c1ccc(S(=O)(=O)/N=C2/C=CC(=O)c3ccccc32)cc1`, the inhibition was 44.1%.

Regarding `CCc1ccc(S(=O)(=O)ON2C(=O)c3ccccc3C2=O)cc1`, the inhibition was -11.4%.

Regarding `CC(C)C(=O)NC(c1ccco1)c1ccc2cccnc2c1O` (stereo unspecified), the inhibition is 37.8%.

As for `CCOc1cc([C@@H]2C[C@H]3CN(c4ccccc4)C(=O)[C@]34CCCN24)ccc1OC`, the inhibition is 57.1% (active).

With `CC(C)(Cl)C1Cc2cc3ccc(=O)oc3cc2O1` (stereo unspecified), the inhibition was -9.9%.

For `N#CC1=C2SCN(c3ccccc3)CN2C(=O)CC1c1cccs1` (stereo unspecified), the inhibition is -2%.

Turning to `CN(C)C(=O)C1(c2ccccc2)CCN(S(=O)(=O)c2ccccc2)CC1`, the inhibition is 14.9%.

Take `CCn1c(C)nc2cc(C(=O)N/N=C/c3cccc(OC)c3O)ccc21`: the inhibition is -8.6%.

Take `CC(=O)OCCNc1cc(SC(C)C)c2nonc2c1[N+](=O)[O-]`: the inhibition is 52% (active).

With `CCOC(=O)c1ccc(NC(=S)N(CCN2CCCCCC2)Cc2cccs2)cc1`, the inhibition is 2.9%.

For `COCCNC(=O)C1=NOC(Cn2cc(C#N)c(=O)n(C)c2=O)C1` (stereo unspecified), the inhibition is 5.3%.

Regarding `CSc1ccc(/C=C/c2ccc3cccc(O)c3n2)cc1`, the inhibition was 17.3%.

Consider `C[C@@H]1NC(=O)[C@H](CCCN=C(N)N)NC(=O)c2cc([N+](=O)[O-])cc(I)c2OCC[C@@H](C(N)=O)NC1=O`, for which the inhibition was -20.7%.

Regarding `COc1ccccc1-n1cnnc1SCC(=O)NCC1CCCO1` (stereo unspecified), the inhibition was -9.1%.

Take `Cc1[nH]c(=S)[nH]c(=O)c1CCCO`: the inhibition is 5.3%.

For the compound `Nc1ccc(N2CCCCC2)c(Cl)c1`, the inhibition is 2.9%.

Consider `CC1(C)CC(=O)C2=C(C1)Nc1cc(C(=O)c3ccccc3)ccc1NC2c1ccccn1` (stereo unspecified), for which the inhibition is -4.3%.

On to `CCOc1cc(N2CCOCC2)c(OCC)cc1NC(C)C(=O)N1CCC(C)CC1` (stereo unspecified), for which the inhibition is 59.1% (active).

On to `O=C(Oc1ccc2ccc(=O)oc2c1)C1CCCCC1`, for which the inhibition was -2.5%.

Consider `COC(=O)C/C=C/[C@@H](C)[C@@H](/C=N/OCC[C@@H]1C=C[C@H](OC(C)=O)[C@@H](COC(C)=O)O1)NS(=O)(=O)c1ccc(C)cc1`, for which the inhibition is -6.1%.

As for `CCOc1cc(/C=C2\N=C(SCC)SC2=O)cc([N+](=O)[O-])c1OC(C)=O`, the inhibition was 53.1% (active).

As for `Cc1nc(SCC(=O)c2ccccc2)n[nH]1`, the inhibition was 51.2% (active).

`CC(=O)NC(=S)Nc1ccc([N+](=O)[O-])cc1C`: the inhibition was -6%.
